In all, about 110,000 compounds were measured (“z-score”: median about -0.1, highest 2% from about 2 on). The sample as a whole holds a higher share of the highest values than the screen did. Calls of active or inactive are those of the source.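 The calls were made as follows: active = z-score in the third read window above 3 or below -3; inactive = the rest.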
Biological target: Metabotropic glutamate receptor 8 (Rattus norvegicus) (UniProt P70579)
Experiment: mGluR8 Gi/Go-coupled signaling modulation – cell-based, rat, thallium flux, HTS, primary screen (AID 488969)
Details: HEK293 rat mGluR8, GIRK (G protein-gated inwardly rectifying potassium channel) thallium flux, FluoZin2; at 10 µM; stronger effect = higher value; submaximal glutamate (EC20) added with thallium

Sequence of Metabotropic glutamate receptor 8 (Rattus norvegicus) (P70579 whole entry, looked up): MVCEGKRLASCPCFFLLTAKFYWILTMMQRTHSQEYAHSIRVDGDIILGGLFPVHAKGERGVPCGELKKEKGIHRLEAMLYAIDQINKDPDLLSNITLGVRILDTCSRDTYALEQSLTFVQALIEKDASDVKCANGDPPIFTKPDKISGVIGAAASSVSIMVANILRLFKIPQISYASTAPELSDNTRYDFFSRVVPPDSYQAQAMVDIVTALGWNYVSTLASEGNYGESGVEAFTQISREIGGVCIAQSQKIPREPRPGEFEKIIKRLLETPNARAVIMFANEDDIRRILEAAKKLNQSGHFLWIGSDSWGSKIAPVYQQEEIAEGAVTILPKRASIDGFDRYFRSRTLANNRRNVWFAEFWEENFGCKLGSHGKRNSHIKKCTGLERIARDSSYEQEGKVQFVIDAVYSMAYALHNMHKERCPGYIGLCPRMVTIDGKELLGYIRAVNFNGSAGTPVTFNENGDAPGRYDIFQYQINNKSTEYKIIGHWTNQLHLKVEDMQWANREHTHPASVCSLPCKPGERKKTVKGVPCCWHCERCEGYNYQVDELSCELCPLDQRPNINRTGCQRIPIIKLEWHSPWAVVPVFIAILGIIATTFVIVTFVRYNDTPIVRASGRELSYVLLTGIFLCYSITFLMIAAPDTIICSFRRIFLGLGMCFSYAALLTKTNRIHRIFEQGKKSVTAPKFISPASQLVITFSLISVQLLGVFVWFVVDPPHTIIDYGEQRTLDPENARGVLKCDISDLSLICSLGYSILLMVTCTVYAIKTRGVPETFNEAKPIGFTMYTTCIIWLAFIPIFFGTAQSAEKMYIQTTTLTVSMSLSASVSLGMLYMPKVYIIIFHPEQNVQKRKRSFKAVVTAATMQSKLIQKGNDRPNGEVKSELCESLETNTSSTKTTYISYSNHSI

Row | SMILES | z-score
1 | O=C(CCn1c(=O)c2ccccc2n(CC(=O)NC2CCCC2)c1=O)NCc1ccco1 | -0.258
2 | CCC(=O)Nc1cc2nn(-c3ccccc3)nc2cc1Cl | 0.0874
3 | CCOC(=O)N1CCN(c2nnnn2-c2ccccc2)CC1 | -0.14
4 | Cc1nc2ccc(F)cc2cc1C(=O)NCc1ccco1 | -0.0284
5 | Cc1cc2nnc(SC(C)C)n2c2ccccc12 | -1.9
6 | O=C(NC(=S)NCc1ccc2c(c1)OCO2)c1ccccc1 | 1.1
7 | O=C(CCl)Nc1ccccc1Sc1ccccc1 | -0.216
8 | COc1ccc(OC)c(-c2cc(C(=O)Nc3cc(C)on3)no2)c1 | 0.941
9 | Cc1ccccc1Nc1nnc(C)c(=O)n1N | 0.0745
10 | O=C(NC(=S)Nc1ccccc1)c1ccc(-c2ccccc2)cc1 | 0.0142
11 | CC1=CC(c2ccccc2)n2nc(N3C(=O)C4CC=CCC4C3=O)nc2N1 (configuration not stated) | -0.783
12 | COc1cccc2[nH]c3c(N4CCC(C(N)=O)CC4)ncnc3c12 | 0.0357
13 | COc1ccc(OC)c(C2C3=C(CCCC3=O)NC3=C2C(=O)CCC3)c1 | -0.586
14 | CC1=C(Sc2ccccn2)C(=O)NC(C)(C)C1 | 0.338
15 | N#C/C(=C\c1ccc(N2CCCC2)c([N+](=O)[O-])c1)c1nc2ccccc2[nH]1 | 0.221
16 | Cc1ccc(-n2cc(-c3ccc([N+](=O)[O-])cc3)[nH]c2=S)c(C)c1 | 2.99
17 | CC(=O)Nc1ccc(NC(=O)Cc2sc(C)nc2-c2ccc(C)cc2)cc1 | -0.345
18 | CC(=O)N1CCN(CC(=O)Nc2ccc(Cl)c(S(=O)(=O)N(C)C)c2)CC1 | -0.0302
19 | CC(=O)C(C)Oc1ccc2c3c(c(=O)oc2c1C)CCCC3 (configuration not stated) | -1.13
20 | CC1CCN(Cc2nnnn2-c2cccc([N+](=O)[O-])c2)CC1 | -0.243
21 | CCOC(=O)c1cncc(C(=O)O)c1 | 1.8
22 | CCN(CC)CCCn1c(=S)[nH]c2cc(Cl)ccc2c1=O | 4.1 (active)
23 | O=C(CSc1nc2ccc(Cl)cc2[nH]1)Nc1ccc2c(c1)CCC2 | 3.89 (active)
24 | Cc1cccc(OCC(=O)Nc2nc3ccc([N+](=O)[O-])cc3s2)c1C | -0.12

Row | SMILES | z-score
25 | CCCCNC(=S)NC(=O)c1ccccc1Br | 6.17 (active)
26 | CCOC(=O)C1CCCN(C(=O)CSc2nccn2C)C1 (configuration not stated) | 2.87
27 | COc1cc(CNCC(C)C)cc(Br)c1OCC(=O)Nc1ccccc1 | 2.21
28 | Cc1ccc(N(CC(=O)Nc2ccccc2C(=O)N2CCOCC2)S(C)(=O)=O)cc1 | 0.00258
29 | CCOC(=O)C1=C(N)c2ccccc2CC1C(C)C (configuration not stated) | -0.175
30 | O=C(NC(=S)Nc1cccc(Cl)c1N1CCCCC1)c1ccco1 | 5.38 (active)
31 | CCN(C(=O)CSc1ncccc1C(=O)OC(C)C)c1cccc(C)c1 | -0.441
32 | NC(=O)c1ccccc1OCC(=O)NC12CC3CC(CC(C3)C1)C2 | -0.0638
33 | Cc1ccnc(NC(=S)NC(=O)c2cccs2)c1 | 7.29 (active)
34 | CCc1nnc(NC(=O)c2ccc(S(=O)(=O)N3CCc4ccccc4C3)cc2)s1 | -0.158
35 | CN1CCN(/C=N/c2c(C#N)cnn2C)CC1 | 0.146
36 | Cc1ccc(OCc2nnc(SCC(=O)N3CCc4ccccc43)n2C)cc1 | -0.358
37 | CSc1ccc(/C=N/NC(=O)CN2CCN(Cc3ccccc3)CC2)cc1 | -0.0744
38 | O=C(c1ccco1)N1CCCC(c2ccccc2)C1 (configuration not stated) | -0.388
39 | O=C(OCCN1C(=O)c2cccc3c(N4CCOCC4)ccc(c23)C1=O)c1ccc(Cl)cc1 | -0.758
40 | Cc1ccc(-n2c(CSc3nc(C)cc(C)n3)nnc2SCC(=O)NCc2ccco2)cc1 | 8.78 (active)
41 | COc1ccccc1C(c1nnnn1CCc1ccccc1)N1CCCCCC1 (configuration not stated) | 2.68
42 | COc1ccc(NC(=O)C(Sc2ccccc2)c2ccccc2)c(OC)c1 (configuration not stated) | 2.25
43 | Nc1nc2c(F)cccc2s1 | -0.0918
44 | Cc1nc2ccccn2c1C(=O)NN=C1C2CC3CC(C2)CC1C3 | -0.259
45 | COc1ccccc1C(=O)Nn1cnc2ccccc2c1=O | 0.366
46 | Cc1ccc(S(=O)(=O)CC(C)N2CCN(C3CCCCC3)CC2)cc1 (configuration not stated) | 1.44
47 | OC1(c2cccc(F)c2)CCN(Cc2ccncc2)CC1 | -0.584
48 | CC1CCN(CC(O)COC2CCC(C(C)(C)C)CC2)CC1 (configuration not stated) | 4.18 (active)

Row | SMILES | z-score
49 | O=C(NC1CCCC1)C1CCN(c2nccs2)CC1 | 0.382
50 | CC(=O)NC(c1cccs1)c1cc([N+](=O)[O-])c2cccnc2c1O (configuration not stated) | -1.44
51 | O=C(Nc1ccc(F)c(F)c1)NC1CCCCC1 | 3.01 (active)
52 | O=C(Oc1ccc(Br)cc1C(=S)N1CCCC1)c1ccccc1Cl | -0.0754
53 | CC1CCN(CCCCOc2ccccc2Br)CC1 | -0.0355
54 | CCCn1c(SCc2nc(-c3cccs3)no2)nnc1-c1ccncc1 | 0.141
55 | O=C(O)Cn1ccnc1 | -0.327
56 | O=C(Nc1cccnc1)c1cc(-c2ccccc2)on1 | -0.466
57 | Cc1cc(Nc2ccccc2)nc(NCc2ccccc2)n1 | 2.34
58 | COc1cc(NC(=O)C(=O)NNC(=O)C2CCCCC2)c(OC)cc1Cl | 3.98 (active)
59 | Cc1cc(N2CCCCC2)n2ncc(-c3ccccc3)c2n1 | -0.231
60 | CCOc1ccccc1NC=C1C(=O)OC2(CCCCC2)OC1=O | 0.615
61 | O=C(OC(C(=O)NC1CCCCC1)c1ccccc1)c1ccco1 (configuration not stated) | -0.0658
62 | CCOC(=O)C1CCN(C(=O)CN(c2ccc(OC)cc2)S(=O)(=O)c2c(C)nn(C)c2C)CC1 | -0.304
63 | CCCc1nn(C)c2c(=O)[nH]c(-c3ccccc3OCC)nc12 | -0.237
64 | CCC(=O)N1c2ccc(C)cc2C2=NNC(=S)NC21O (configuration not stated) | 3.09 (active)
65 | O=S(=O)(c1ccccc1)n1c(C(O)c2ccccn2)cc2ccccc21 (configuration not stated) | 0.524
66 | O=C(/C=C/Nc1ccccc1)c1ccccc1 | 0.219
67 | Cc1ccc(-n2c([C@@H]3C[C@H]3c3ccccc3)n[nH]c2=S)cc1 | 0.209
68 | CCC(=O)Nc1nnc(C)s1 | 0.946
69 | O=C(CNC(=O)c1ccccc1F)NCCOc1ccccc1Cl | -0.065
70 | O=S(=O)(Nc1ccc(Cc2ccncc2)cc1)c1cccs1 | -0.0895
71 | O=C1CN=C(Nc2ccc(Cl)cc2)N1c1ccccc1 | -0.0445
72 | COc1ccc(OC)c(CCNC(=O)Cn2sc3nc(C)cc(C)c3c2=O)c1 | 2.22

Source: PubChem BioAssay AID488969 (Vanderbilt High Throughput Screening Facility, 2010)
